Experimental data reported in PubChem BioAssay (Tox21).
Values without a mark were called inactive. A call without a number means that no potency is given here. Calls of active or inactive are those of the source. Calls come from the whole dose curve; as a rule, active = well fitted activation curve with a large enough effect in the repeat runs; inconclusive = weak or mixed curves; inactive = flat fitted curve, though single readings scatter.

Test: Caspase-3/7 induction in CHO-K1 cells by small molecules, qHTS assay (AID 1346980); note: nearly all actives have a fitted effect of over 15% in size
Details: CHO-K1 caspase-3/7 induction, Caspase-Glo luminescence, 17 h; series mostly up to 92.4 µM
Excerpt: National Center for Advancing Translational Sciences [NCATS]
NIH Chemical Genomics Center [NCGC]
U.S. Environmental Protection Agency [EPA]
National Institutes of Environmental Health Sciences [NIEHS]
National Toxicology Program [NTP]
Apoptosis is a process of programmed cell death and plays a central role in the development of multicellular organisms. It is a highly regulated process and induces cell death by activating caspases, which are the members of cysteine aspartic acid-specific protease (caspase) family. Caspases involved in apoptosis are classified by their mechanism of action as initiator caspases (caspase-2, -8, -9 and -10) and executioner caspases (caspase-3, -6, and -7). Inhibition of apoptosis results in number of cancers, autoimmune diseases, inflammatory diseases and viral infection. To identify small molecule compounds that induce apoptosis, a homogeneous, luminescent Caspase-Glo 3/7 assay was used. Wild type CHO-K1 cells were used to screen Tox21 libraries for identifying caspase-3/7 activity inducers.
CHO-K1 cells were dispensed at 1,500 per well in 5uL of culture medium into white solid bottom 1536-well plates (Corning Life Sciences, Corning, NY) using a Multidrop Combi (Thermo Scientific, Waltham, MA) dispenser. The assay plates were incubated at 37 C and 5% CO2 for 5hr, and then 23nL of compounds dissolved in DMSO and positive control were transferred using a Pintool station (Wako, San Diego, CA). The assay plates were incubated at 37C and 5% CO2 for 17hr. For caspase-3/7 activity read, 4uL of Caspase-Glo 3/7 reagent (Promega Corporation, Madison, WI) was added to each well of the assay plates using Flying Reagent Dispenser (FRD, Aurora Discovery, San Diego, CA) and incubated the assay plates at room temperature for 30min. The luminescence signal was quantified using a ViewLux plate reader (Perkin Elmer, Shelton, CT).
Potency is the fitted concentration of half-maximal effect.

SMILES	Potency	caspase-3/7 activation
CNNC	inactive	
COc1cccc2c1cc([N+](=O)[O-])c1c(C(=O)O)cc3c(c12)OCO3	9.69 µM (active)	
CCOP(=S)(OCC)Oc1nc(Cl)n(C(C)C)n1	inactive	
CNCC(=O)c1ccc(O)c(O)c1	inactive	
O=C(Cc1ccccc1)OCc1ccccc1	inactive	
CC(=O)C(Cl)Cl	inactive	
O=C1OC(=O)C2C1C1(Cl)C(Cl)=C(Cl)C2(Cl)C1(Cl)Cl (stereo not given)	inactive	
CN1CCN(C(=O)O[C@H]2c3nccnc3C(=O)N2c2ccc(Cl)cn2)CC1	inactive	
CN1C(=S)CN=C(c2ccccc2)c2cc(Cl)ccc21	inactive	
c1cc2c(c(N3CCNCC3)c1)OCCO2	inactive	
CC(C)NCC(O)c1ccc(N)c(C#N)c1 (stereo not given)	inactive	
CC1=C(C(=O)O)N2C(=O)[C@@H](N)[C@H]2SC1		0.154% [at 19 µM]
[As]#[In]	inactive	
COc1cc2c(cc1OC)[C@@]13CCN4CC5=CCO[C@H]6CC(=O)N2[C@H]1[C@H]6[C@H]5C[C@H]43	inactive	
COP(=S)(OC)Oc1ccc(S(N)(=O)=O)cc1	inactive	
O=C(O)C(Br)CBr (stereo not given)	inactive	
CCCCN(CCCCO)N=O	inactive	
N#CCNCC#N	inactive	
CCC(C)n1c(=O)[nH]c(C)c(Br)c1=O (stereo not given)	inactive	
Cc1cnc[nH]1	inactive	

SMILES	Potency	caspase-3/7 activation
Oc1c(Cl)cccc1Cl	inactive	
CCCCCCBr	inactive	
CC1(C)CON(Cc2ccccc2Cl)C1=O	inactive	
O=S(=O)(O)C(F)(F)C(F)(F)C(F)(F)C(F)(F)C(F)(F)C(F)(F)F	inactive	
CC(C)(C)OC(=O)c1ncn2c1[C@@H]1CCCN1C(=O)c1c(Br)cccc1-2	inactive	
Cc1cc(C)nc(Nc2ccccc2)n1	inactive	
CCOC(=O)CP(=O)(OCC)OCC	inactive	
CNC(=O)Oc1c(C(C)(C)C)cc(C)cc1C(C)(C)C	inactive	
Nc1c(Br)cc([N+](=O)[O-])cc1[N+](=O)[O-]	inactive	
CCCCC(=O)Cl	inactive	
CC(C)CC#N	inactive	
COc1cc(OC)nc(NC(=O)NS(=O)(=O)c2ncccc2C(=O)N(C)C)n1	inactive	
CC1(C)C(=O)NC(=O)NC1=O	inactive	
OC(c1ccc(F)cc1)(c1cncnc1)c1ccccc1Cl (stereo not given)	inactive	
CCSC(=O)N(CC)C1CCCCC1	inactive	
Cc1ccccc1CO[C@@H]1C[C@@]2(C(C)C)CC[C@]1(C)O2	inactive	
O=C1CN=C(c2ccccc2)c2cc([N+](=O)[O-])ccc2N1	inactive	
N#CC(CCc1ccc(Cl)cc1)(Cn1cncn1)c1ccccc1 (stereo not given)	inactive	
COP(N)(=S)Oc1ccccc1C(=O)OC(C)C (stereo not given)	inactive	
O=[N+]([O-])c1ccc(CBr)cc1	inactive	
